From PubChem BioAssay (NCI)
Values joined by “and” are separate entries in the source; they are usually repeats but may differ in a detail not shown here. Identical values can stand only once. The panel holds about 83,000 compounds, 20% with a hit somewhere; the sample as a whole holds those more often.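 Cells were grown in 96-well plates and exposed to the test compound at a single concentration for 48 hours; results are reported as percent growth, with values below 10 considered active.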 Active and inactive are the calls of the source.

Columns and labels:
Experiment in all cases: NCI-60 one-dose screen, 48 h (100 = growth as untreated, 0 = no growth, -100 = all killed)
Details in all cases: 10 µM unless noted
HCT-15 colon = test system: HCT-15 colon
HT29 colon = test system: HT29 colon
SNB-75 CNS = test system: SNB-75 CNS
SNB-19 CNS = test system: SNB-19 CNS
U251 CNS = test system: U251 CNS
PC-3 prostate = test system: PC-3 prostate
SK-MEL-5 melanoma = test system: SK-MEL-5 melanoma
UACC-62 melanoma = test system: UACC-62 melanoma
LOX IMVI melanoma = test system: LOX IMVI melanoma
SK-MEL-28 melanoma = test system: SK-MEL-28 melanoma

| SMILES | growth (HCT-15 colon) | growth (HT29 colon) | growth (SNB-75 CNS) | growth (SNB-19 CNS) | growth (U251 CNS) | growth (PC-3 prostate) | growth (SK-MEL-5 melanoma) | growth (UACC-62 melanoma) | growth (LOX IMVI melanoma) | growth (SK-MEL-28 melanoma) |
| --- | --- | --- | --- | --- | --- | --- | --- | --- | --- | --- |
| O=[N+]([O-])c1ccc(NC(c2ccccc2)c2ccc3cccnc3c2O)cc1 (stereo not drawn) | 32.5% (inactive) | 26% (inactive) | 47.3% (inactive) | 21.2% (inactive) | 12.3% (inactive) | 30.3% (inactive) | -1.02% (active) | -4.08% (active) | 9.64% (active) | 27.7% (inactive) |
| O=C(NC(=O)c1ccc(F)c(Cl)c1)NC1CC1 | 86.5% (inactive) and 74.6% (inactive) | 96.4% (inactive) and 94.5% (inactive) | 105% (inactive) and 122% (inactive) | 104% (inactive) | 104% (inactive) | 98.6% (inactive) and 87.5% (inactive) | 88% (inactive) | 99.8% (inactive) and 96.6% (inactive) | 98.6% (inactive) | 111% (inactive) and 107% (inactive) |
| Cc1cc(O)c(C(C)C)cc1N=O | 94.3% (inactive) and 98.9% (inactive) | 114% (inactive) and 94.1% (inactive) | 96.7% (inactive) | 96.1% (inactive) and 99.4% (inactive) | 97.6% (inactive) | 109% (inactive) and 97.6% (inactive) | 99.6% (inactive) and 104% (inactive) | 99.7% (inactive) and 103% (inactive) | 88.5% (inactive) and 99.5% (inactive) | 110% (inactive) and 113% (inactive) |
| CC1OS(=O)OC1C (stereo not drawn) | 94% (inactive) and 98.6% (inactive) | 88.7% (inactive) and 104% (inactive) | 92.6% (inactive) and 94.7% (inactive) | 101% (inactive) | 100% (inactive) and 101% (inactive) | 100% (inactive) and 97.5% (inactive) | 99.9% (inactive) and 98% (inactive) | 95.5% (inactive) and 89.8% (inactive) | 94.1% (inactive) and 91.6% (inactive) | 109% (inactive) and 103% (inactive) |
| O=C1C=CC(=O)N1Cc1ccco1 | 11.6% (inactive) | 34.1% (inactive) | 101% (inactive) | 91% (inactive) | 81.4% (inactive) | 81.6% (inactive) | 86.4% (inactive) | 86.4% (inactive) | 76.6% (inactive) | 113% (inactive) |
| CN(C)C(=N)N=C(N)N | 83.1% (inactive) and 121% (inactive) | 98.6% (inactive) and 113% (inactive) | 101% (inactive) and 114% (inactive) | 106% (inactive) and 108% (inactive) | 81.1% (inactive) and 118% (inactive) | 104% (inactive) | 103% (inactive) and 131% (inactive) | 99.7% (inactive) and 120% (inactive) | 87% (inactive) and 110% (inactive) | 116% (inactive) and 106% (inactive) |
| COc1ccc(-n2[nH]c3c(cnc4ccccc43)c2=O)cc1 | 96.1% (inactive) and 91.4% (inactive) | 95.1% (inactive) and 93.4% (inactive) | 98.1% (inactive) | 103% (inactive) | 107% (inactive) | 91.3% (inactive) and 97.4% (inactive) | 100% (inactive) and 98.7% (inactive) | 95.9% (inactive) and 87.9% (inactive) | 88% (inactive) and 105% (inactive) | 108% (inactive) and 100% (inactive) |
| O=C(N=C1C(=O)C2(CCCCC2)C2(N=C(c3ccccc3)OC2=O)C12CCCCC2)c1ccccc1 (stereo not drawn) | 62.3% (inactive) | 51.5% (inactive) | 85.2% (inactive) | 71.5% (inactive) | 59.6% (inactive) | 42.8% (inactive) | 64.6% (inactive) | 58.6% (inactive) | 71.5% (inactive) | 84.5% (inactive) |
| Cc1nc(Nc2ccc(Cl)cc2)c2cnn(-c3ccccc3)c2n1 | 94.8% (inactive) | 97.2% (inactive) | 86.6% (inactive) | 102% (inactive) | 98.8% (inactive) | 99.6% (inactive) | 94.4% (inactive) | 100% (inactive) | 97.9% (inactive) | 102% (inactive) |
| Nc1nc(-c2ccccn2)cc(-c2cc(-c3ccccn3)nc(N)n2)n1 | 97% (inactive) | 120% (inactive) | 143% (inactive) | 101% (inactive) | 109% (inactive) | 99.3% (inactive) | 105% (inactive) | 102% (inactive) | 96.5% (inactive) | 113% (inactive) |
| CCOC(=O)C(N)Cc1cc(I)c(O)c(I)c1 (stereo not drawn) | 107% (inactive) and 96.6% (inactive) | 105% (inactive) and 104% (inactive) | 102% (inactive) and 83.8% (inactive) | 109% (inactive) and 95.9% (inactive) | 104% (inactive) and 110% (inactive) | 98.3% (inactive) and 89.8% (inactive) | 105% (inactive) and 108% (inactive) | 101% (inactive) and 97% (inactive) | 110% (inactive) and 105% (inactive) | 111% (inactive) and 116% (inactive) |
| CC(=O)Oc1cc(C)c(OC(C)=O)c(C)c1C | 98% (inactive) | 114% (inactive) | 132% (inactive) | 96.4% (inactive) | 104% (inactive) | 90.5% (inactive) |  | 93.1% (inactive) | 83.6% (inactive) | 130% (inactive) |
| COc1cc([C@@H]2c3cc4c(cc3[C@H](O)[C@H]3COC(=O)[C@@H]23)OCO4)cc(OC)c1OC | 29.2% (inactive) and 10.5% (inactive) | 2.22% (active) and -8.13% (active) | 19.4% (inactive) and 12.9% (inactive) | 27.3% (inactive) and 12.9% (inactive) | 16.4% (inactive) and 26.2% (inactive) | 26.9% (inactive) and 6.21% (active) | -27.1% (active) and -44% (active) | 19.9% (inactive) and 68.1% (inactive) | 23.3% (inactive) and 15.6% (inactive) | 28.4% (inactive) and -24% (active) |
| C(#CCN1CCOCC1)CCCN1CCOCC1 | 91% (inactive) and 99.6% (inactive) | 106% (inactive) and 105% (inactive) | 83.7% (inactive) and 104% (inactive) | 107% (inactive) and 108% (inactive) | 102% (inactive) and 98.7% (inactive) | 99.9% (inactive) and 93.2% (inactive) | 101% (inactive) and 104% (inactive) | 96.3% (inactive) and 96.5% (inactive) | 102% (inactive) and 99.6% (inactive) | 107% (inactive) and 110% (inactive) |
| Cc1cc2ccccc2c2cc3ccccc3cc12 | 82.4% (inactive) | 88.3% (inactive) | 100% (inactive) | 105% (inactive) | 102% (inactive) | 90.8% (inactive) | 89.8% (inactive) | 87.8% (inactive) | 95.4% (inactive) | 107% (inactive) |
| CCOc1ccc(/C=C\C(=O)O)cc1 | 105% (inactive) | 105% (inactive) | 104% (inactive) | 106% (inactive) | 103% (inactive) | 102% (inactive) |  | 109% (inactive) | 105% (inactive) | 107% (inactive) |
| CCOC(=O)c1ccncc1 | 108% (inactive) | 104% (inactive) | 108% (inactive) | 111% (inactive) | 104% (inactive) | 97.5% (inactive) | 95.8% (inactive) | 101% (inactive) | 99% (inactive) | 110% (inactive) |
| CC(C)=NOC(C)C(=O)O (stereo not drawn) | 102% (inactive) | 110% (inactive) | 97.9% (inactive) | 108% (inactive) | 104% (inactive) | 92.9% (inactive) | 107% (inactive) | 89.4% (inactive) | 97.4% (inactive) | 113% (inactive) |
| OCCSc1ccc(Cl)cc1 | 104% (inactive) and 102% (inactive) | 104% (inactive) and 88.1% (inactive) | 96.7% (inactive) and 83% (inactive) | 118% (inactive) and 94.6% (inactive) | 102% (inactive) and 96.6% (inactive) | 101% (inactive) and 81.5% (inactive) | 108% (inactive) and 98.3% (inactive) | 110% (inactive) and 98.1% (inactive) | 98.4% (inactive) and 101% (inactive) | 121% (inactive) and 93.3% (inactive) |
